Sampled rows, rich in hits. Any-hit rate of the full collection: about 2.7%.
aDG glyco up = activators of alpha-DG glycosylation, primary screen, uHTS, Pro5-aDG cells, AlphaScreen | alpha-DG glycosylation AlphaScreen (IIH6); 0% Pro5, 100% B10-LARGE cell signal | activation, % at 10 µM | 360,000 tested, 0.22% active | AID 624168, 2012;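 active = activation of at least 8% versus controls, or a plate z-score of at least 8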;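 note: Pro5 are CHO cells carrying HIG-tagged alpha-DG that lacks glycosylation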
NadD block = inhibitors of S. aureus NadD, primary screen, biochemical, colorimetric, uHTS | purified NadD enzyme, colorimetric absorbance read-out | 360,000 tested, 0.78% active | Nicotinate-nucleotide adenylyltransferase NadD (Staphylococcus aureus N315) | inhibition, % at 20 µM | AID 602399, 2012; in the data active = inhibition above about 26%
TAG inh = inhibitors of triacylglycerol accumulation, primary screen, cell-based, uHTS, fluorescence, H9c2 | inhibition, % at 12.5 µM | 230,000 tested, 0.66% active | H9c2 cells, Nile Red lipid (TAG) fluorescence; cells loaded with 200 µM oleic acid | AID 651582, 2012;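 active = pattern-corrected inhibition of lipid staining of at least 50% with the nuclear-stain viability signal not falling by more than 50%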;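 note: 0% = DMSO wells and 100% = triacsin C control wells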
MPTP block = mitochondrial permeability transition pore inhibitors, primary screen, biochemical, isolated mouse mitochondria, absorbance | inhibition, % at 10 µM | AID 602449, 2012 | 360,000 tested, 1.4% active | Ca2+ swelling absorbance, 30 min;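 active = inhibition of 50% or more, scaled per plate between neutral and stimulator controls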;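 note: 0% = DMSO wells given calcium and 100% = 1 mM EGTA wells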
Rh123 counter = fluorescence retest of MPTP screen hits in isolated mitochondria, single concentration; AID 624504, 2012; shares compounds with MPTP block; 5,000 tested, 78% active; inhibition, % at 10 µM; membrane potential, Rhodamine 123 fluorescence; in the data active = inhibition above about 22%;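 note: 0% = DMSO vehicle and 100% = positive control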
MPTP abs DR = mitochondrial permeability transition pore inhibitors, dose response, biochemical, absorbance, uHTS hits | shares compounds with MPTP block | 780 tested, 58% active | IC50, µM | isolated mitochondria swelling; in the data active = IC50 below about 20 µM
MPTP counter DR = fluorescent counter-screen in isolated mitochondria, dose response, counter-screen for MPTP inhibitor project, biochemical, fluorescence, uHTS hits | shares compounds with MPTP block | isolated mitochondria counterscreen, fluorescence read-out | IC50, µM | 780 tested, 49% active | AID 651564, 2012; in the data active = IC50 below about 80 µM
* = called active by the depositor; . = no result given.

SMILES	aDG glyco up	NadD block	TAG inh	MPTP block	Rh123 counter	others
Fc1ccccc1CN1CCCN(C(=S)Nc2cccc(Cl)c2)C1	0	-2	11	92*	76*
Cc1cccc(/C=N/NC(=O)c2cc(-c3cccnc3)nc3ccccc23)c1	0	-8	1	-3	.
O=c1oc2ccccc2c(Nc2ccc(Cl)cc2)c1[N+](=O)[O-]	0	-6	6	56*	83*
CC1(C(=O)NS(=O)(=O)C2CC2)CCCN(C(=O)c2ccccc2OC(F)(F)F)C1 (configuration not stated)	0	6	-16	3	.
CCN1CCN(C(=S)Nc2cccc(C(F)(F)F)c2)CC1	0	-3	.	36	.
COc1cc(NC(=S)NCCC(c2ccccc2)c2ccccc2)c(OC)cc1Cl	0	1	.	97*	81*
CCOC(=O)Cc1nnc2c(Nc3ccc(Cl)cc3)nc3nonc3n12	0	-2	0	94*	87*
COc1ccc(-c2cn3cc(Cl)ccc3n2)cc1OC	0	-3	.	2	.
OCCOCCn1c(C2CCCN2c2nc(-c3ccc(F)cc3)cs2)nc2cc(Cl)c(Cl)cc21 (configuration not stated)	2	11	47	2	.
S=C(NCc1ccc(Cl)cc1)Nc1ccc(Cl)cc1Cl	0	-6	.	100*	87*
CCCN1CCC(NC(=O)Nc2ccc([N+](=O)[O-])cc2)CC1	0	-5	-15	3	.
CCN1CCN(C2=C(NS(=O)(=O)c3ccccc3)C(=O)c3ccccc3C2=O)CC1	2	0	.	1	.
O=C(CSc1nc2ccccc2o1)Nc1ccc(N2CCOCC2)c(Cl)c1	0	4	.	97*	93*
CC(C)c1ccc(-c2csc(NC(=O)c3cccs3)c2C(=O)O)cc1	0	-8	8	62*	56*
COC(=O)c1ccc(N2C(c3cc(OC)cc(OC)c3)=Cc3ccc(-c4ccc(C(N)=O)cc4)cc3C2CC(=O)C2CC2)cc1 (configuration not stated)	3	24	.	-1	.
C[C@H](CO)N1C[C@H](C)[C@@H](CN(C)C(=O)Cc2ccccc2)OCCCC[C@H](C)Oc2ccc(NC(=O)NC3CCCCC3)cc2C1=O	0	16	9	0	.
CC(C)NC(=O)c1cc(C2CCCCN2S(=O)(=O)c2ccc(F)cc2F)on1 (configuration not stated)	0	1	-13	-1	.
O=C(Nc1cc(S(=O)(=O)N2CCCCC2)ccc1O)c1ccccc1NS(=O)(=O)c1ccc(F)cc1	0	2	0	97*	71*
COc1ccc(-n2nc3c(c2NC(=O)c2ccccc2S(=O)(=O)C(F)F)CS(=O)(=O)C3)cc1	0	-7	-2	2	.
Cc1ccc2nc(-c3ccc(SCC(=O)Nc4ccc5c(c4)OCCO5)nc3)[nH]c2c1	0	16	.	-3	.
CO[C@H]1CN(C)C(=O)c2cc(NC(=O)C3CCOCC3)ccc2OC[C@H](C)N(Cc2nccs2)C[C@H]1C	0	.	.	-1	.
O=[N+]([O-])c1ccc(NN=Cc2cccc([N+](=O)[O-])c2)cc1	0	3	-19	92*	65*
N#C/C(=C(/O)c1ccc(F)cc1)c1nc2ccccc2s1	0	-2	-18	78*	96*
O=c1c2ccccc2nc(N/N=C/c2c(O)ccc3ccccc23)n1O	0	18	49	52*	-19
O=C(COc1ccc(Cl)cc1Cl)Nc1ccccc1NS(=O)(=O)c1cccs1	0	1	14	66*	79*
CCOC(=O)C1(Cc2ccc(Cl)cc2)CCN(C(C)Cc2ccc(O)c(OC)c2)CC1 (configuration not stated)	1	0	.	95*	95*
Cc1cc(C)cc(OCC(=O)N2N=C(C(F)(F)F)CC2(O)C(C)(C)C)c1 (configuration not stated)	0	-5	-6	57*	43*
COc1ccccc1C(=O)NCCC(=O)NCCCSc1ccccc1	0	-5	12	-1	.
